Screens: PubChem, Broad Institute
BL2 CD40 inh: inhibitors of CD40-induced NF-kB signaling, primary screen, BL2 cells, luciferase reporter, single point. CD40L-induced, 4 h. inhibition, % at 10 µM. actives 0.94% (n = 83,000);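 active = mean inhibition of at least 50% with a set share of replicates also reaching that level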;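 also: 0% = neutral control wells and 100% = IKK inhibitor VII at 50 µM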
The depositor's hits bear a star; + = active, no number; ! = a repeat was not active; [ ] = dose if it differs, or a comment. The entries come from a sample that favours hits as a whole.

SMILES	BL2 CD40 inh
N#C[C@H]1[C@H](c2ccccc2-c2cccc(F)c2)[C@@H](CO)N1C(=O)NC1CCCC1	9
O=C(C1COc2ccccc2O1)N1CCN(c2nc3ccc([N+](=O)[O-])cc3s2)CC1 (configuration not stated)	4
C[C@@H]1CN([C@H](C)CO)C(=O)c2c(c3ccccc3n2C)-c2ccccc2CO[C@H]1CN(C)C(=O)Nc1cccc(F)c1	5
C[C@H]1CCCCO[C@@H](CN(C)C(=O)C2CCCCC2)[C@@H](C)CN([C@@H](C)CO)C(=O)c2cc(NS(=O)(=O)c3ccccc3)ccc2O1	10[25 µM]
CN(C)CCCCOc1ccc(F)cc1	10
CCNC1=C(Cl)C(=O)c2ccccc2C1=O	-25
O=C1S/C(=C\c2ccc(N3CCOCC3)o2)C(=O)N1Cc1ccc(F)cc1	82*
COc1ccc(S(=O)(=O)N(C)C[C@H]2Oc3ccc(NC(=O)Nc4ccc(C(F)(F)F)cc4)cc3C(=O)N([C@@H](C)CO)C[C@@H]2C)cc1	74*[25 µM]
CN1CCN(Cc2nc3ccccc3c(=O)n2Cc2nc(-c3ccc4ccccc4c3)cs2)CC1	60*
C[C@@H]1CN(C)C(=O)Cc2cc([N+](=O)[O-])ccc2O[C@@H]1CN(C)C(=O)OC(C)(C)C	-3
C[C@@H]1CCCCO[C@@H](CN(C)Cc2ccc(Cl)c(Cl)c2)[C@@H](C)CN([C@@H](C)CO)C(=O)c2cc(NS(=O)(=O)c3cccs3)ccc2O1	35[25 µM]
c1ccc(CN2CCN(c3nc(-c4ccccn4)nc4ccccc34)CC2)cc1	-18
CN(C)CC(=O)N1[C@@H]2Cn3c(ccc(-c4cccnc4)c3=O)[C@H]1[C@@H](C(=O)NC1CCCC1)[C@@H]2CO	-5[25 µM]
CN1c2ccc(Br)cc2[C@H]2[C@H](CCN2C(=O)CN2CCOCC2)[C@@H]1CO	2[25 µM]
C[C@@H]1CN([C@@H](C)CO)C(=O)c2c(c3ccccc3n2C)-c2ccccc2CO[C@@H]1CN(C)C(=O)Nc1cccc(C(F)(F)F)c1	24[25 µM]
O=C(CC1CC1)N1CC(=O)N2[C@H](CO)[C@H](c3ccc(C#Cc4cccc(F)c4)cc3)[C@@H]2C1	9[25 µM]
C[C@H](CO)N1C[C@H](C)[C@H](CN(C)C(=O)[C@H](C)c2ccccc2)OCc2ccccc2-c2c(n(C)c3ccccc23)C1=O	25
COc1ccc2[nH]c(=O)c3c(c2c1)OC(C)(C)C=C3	38*
C[C@@H](NC(=O)[C@H]1N[C@H]2c3ccc(-c4cccnc4)c(=O)n3C[C@H]2[C@@H]1CO)c1ccccc1	-12[25 µM]
CNC[C@@H]1Oc2ccc(NS(C)(=O)=O)cc2C(=O)N(C)C[C@H]1C	10
Cc1nnc(NC(=O)c2ccc(-c3ccc(Cl)cc3)o2)s1	2
O=C(NC1=NCCS1)c1ccc(OCC2CCCO2)cc1 (configuration not stated)	6
c1ccc(-c2noc(-c3ccno3)n2)nc1	-25
C[C@@H]1CCCCO[C@@H](CN(C)Cc2ccc(Cl)c(Cl)c2)[C@H](C)CN([C@@H](C)CO)C(=O)c2cc(NS(=O)(=O)c3cccs3)ccc2O1	39[25 µM]
O=C(Nc1cccc(Cl)c1)N[C@H]1CC[C@@H](CCNC(=O)C2CCCC2)O[C@@H]1CO	-1
SMILES	BL2 CD40 inh
CNC[C@H]1Oc2ccc(N(C)C)cc2C(=O)N([C@@H](C)CO)C[C@@H]1C	3[25 µM]
CNc1cc2ncnc(Nc3cccc(Br)c3)c2cc1N	-7[25 µM]
Cc1onc(-c2ccccc2)c1C(=O)OCC(=O)Nc1ccccc1	-12
CO[C@H]1CN(C)C(=O)c2ccc(NC(=O)Nc3ccccc3F)cc2OC[C@@H](C)N(CC2CC2)C[C@H]1C	-1[25 µM]
c1ccc(Cn2nnc3c(N4CCCC4)ncnc32)cc1	-6
CC1CCC(NC(=O)COC(=O)CSc2ccc(C(N)=O)cc2[N+](=O)[O-])CC1 (configuration not stated)	6
CCc1csc(N2[C@H](CO)[C@H](c3ccccc3)[C@@H]2CNCCOC)n1	2
O=C(COC(=O)c1ccccc1[N+](=O)[O-])NC(=O)c1ccccc1	-41
C[C@@H]1CN([C@@H](C)CO)C(=O)c2cc(NC(=O)Nc3cccc4ccccc34)ccc2O[C@@H](C)CCCCO[C@@H]1CN(C)S(=O)(=O)c1cn(C)cn1	-34[25 µM]
O=C(C[C@H]1CC[C@@H]2[C@H](COC[C@@H](O)CN2C(=O)Nc2ccccc2)O1)NCc1ccccc1F	8[25 µM]
CO[C@H]1CN(C)C(=O)c2ccc(NC(=O)C3CCC3)cc2OC[C@H](C)N(Cc2cccnc2)C[C@@H]1C	2
CCn1c(CNC(=O)C(C)(C)C)nc2ccccc21	4
Cc1cccc(-c2ccc([C@H]3[C@H]4CN(CCC(F)(F)F)CCCCN4[C@H]3CO)cc2)c1	-13[25 µM]
Cc1cnc(NC(=O)COc2ccc3c(c2)CCC3)s1	5
N#Cc1cccc(-c2ccc3c(c2)[C@@H]2[C@@H](CCN2C(=O)CN2CCOCC2)[C@@H](CO)N3)c1	+[25 µM]
C[C@H]1CN([C@@H](C)CO)C(=O)c2c(c3ccccc3n2C)-c2ccccc2CO[C@H]1CN(C)S(=O)(=O)c1cn(C)cn1	-1[25 µM]
CCCCC[C@H](O)/C=C/[C@@H]1[C@@H](C/C=C\CCCC(=O)O)[C@H]2CO[C@@H]1C2	15
C(=Cc1c[nH]c2ccccc12)c1nccc2ccccc12	62*
CCCCCCCC/C=C/CCCCCCCC(=O)NC(CO)Cc1ccc(O)cc1 (configuration not stated)	8[25 µM]
CCOCCCNC(=O)/C(C#N)=C/c1ccc(Cl)c([N+](=O)[O-])c1	73*
Cc1cc(C(=O)N2CCN(c3ccccc3Cl)CC2)c(C)o1	78*
N#C[C@@H]1[C@H](c2ccc(C#Cc3ccc(F)cc3)cc2)[C@@H](CO)N1C(=O)C1CCC1	90*[25 µM]
COC(=O)c1ccccc1NC(=O)C(CCS(C)(=O)=O)NC(C)=O (configuration not stated)	7
Cn1ncc2c(N3CCOCC3)ncnc21	7
COc1cc(N(C)C)ccc1C=c1c2ccccc2n2c1cc(-c1ccccc1)[n+]2C	101*
SMILES	BL2 CD40 inh
COc1cccc(C#Cc2ccc([C@H]3[C@@H](CO)N(C(=O)C4CCCC4)[C@H]3C#N)cc2)c1	-2
COc1ccc(/C=N/Nc2ncccc2[N+](=O)[O-])c(OC)c1	68*
O=C(Cc1ccccc1)N1CC[C@H]2[C@H](CO)Nc3ccc(-c4cccc(F)c4)cc3[C@H]21	4[25 µM]
O=C(NCCN1CCCC1)[C@H]1[C@H](CO)[C@H]2Cn3c(cccc3=O)[C@@H]1N2C(=O)c1ccccc1	-8[25 µM]
C[C@@H]1CCCCO[C@@H](CN(C)Cc2ccc(C(F)(F)F)cc2)[C@H](C)CN([C@@H](C)CO)C(=O)c2cc(NC(=O)Nc3cccc4ccccc34)ccc2O1	10[25 µM]
CCOC(=O)CC(S(=O)(=O)c1ccccc1)S(=O)(=O)c1ccccc1	97*
COCc1cn(CC[C@@H]2CC[C@H](NC(=O)Nc3ccc4c(c3)OCO4)[C@H](CO)O2)nn1	-2
O=C(Cc1ccccc1)N1CC[C@@H]2[C@@H](CO)Nc3ccc(C#Cc4cccc(F)c4)cc3[C@@H]21	2[25 µM]
O=C(c1cnccn1)N1CC(=O)N2[C@H](CO)[C@@H](c3ccc(-c4cccc(F)c4)cc3)[C@@H]2C1	-3[25 µM]
